Data as given in the supplement of paper PMC11732987, “Enantioselective OTUD7B fragment discovery through chemoproteomics screening and high-throughput optimisation” (Communications Chemistry, 2025).

Experiments:
Assay in all cases: log2 ratio of Biotin-Ahx-Ub-VS probe labelling (fragment/DMSO); higher = less target engagement (more negative = stronger competition), active = hit call of the paper (q ≤ 0.05, log2 ratio ≤ -1)
Details in all cases: compound concentration: 200 uM; treatment time: 3 h
[1] = target: USP34 (UniProt Q70CQ2)
Summary of the method: (§1)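 Labelled DUBs from HEK293T lysate were NeutrAvidin-enriched, digested with LysC and trypsin, and run by diaPASEF LC-MS/MS. Before that, each 495 µg sample in Tris/CHAPS/IGEPAL buffer with protease inhibitors was treated in triplicate with fragment at 200 µM or vehicle for 3 h, then with Biotin-Ahx-Ub-VS at 0.5 µM final for 1 h. Values are average log2 ratios of fragment over vehicle by unpaired t-test, based on global-median-normalised Spectronaut label-free quantities from proteins with ≥2 unique peptides.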

[2] = target: T1, USP36 (UniProt Q9P275)
T1 sequence (whole entry): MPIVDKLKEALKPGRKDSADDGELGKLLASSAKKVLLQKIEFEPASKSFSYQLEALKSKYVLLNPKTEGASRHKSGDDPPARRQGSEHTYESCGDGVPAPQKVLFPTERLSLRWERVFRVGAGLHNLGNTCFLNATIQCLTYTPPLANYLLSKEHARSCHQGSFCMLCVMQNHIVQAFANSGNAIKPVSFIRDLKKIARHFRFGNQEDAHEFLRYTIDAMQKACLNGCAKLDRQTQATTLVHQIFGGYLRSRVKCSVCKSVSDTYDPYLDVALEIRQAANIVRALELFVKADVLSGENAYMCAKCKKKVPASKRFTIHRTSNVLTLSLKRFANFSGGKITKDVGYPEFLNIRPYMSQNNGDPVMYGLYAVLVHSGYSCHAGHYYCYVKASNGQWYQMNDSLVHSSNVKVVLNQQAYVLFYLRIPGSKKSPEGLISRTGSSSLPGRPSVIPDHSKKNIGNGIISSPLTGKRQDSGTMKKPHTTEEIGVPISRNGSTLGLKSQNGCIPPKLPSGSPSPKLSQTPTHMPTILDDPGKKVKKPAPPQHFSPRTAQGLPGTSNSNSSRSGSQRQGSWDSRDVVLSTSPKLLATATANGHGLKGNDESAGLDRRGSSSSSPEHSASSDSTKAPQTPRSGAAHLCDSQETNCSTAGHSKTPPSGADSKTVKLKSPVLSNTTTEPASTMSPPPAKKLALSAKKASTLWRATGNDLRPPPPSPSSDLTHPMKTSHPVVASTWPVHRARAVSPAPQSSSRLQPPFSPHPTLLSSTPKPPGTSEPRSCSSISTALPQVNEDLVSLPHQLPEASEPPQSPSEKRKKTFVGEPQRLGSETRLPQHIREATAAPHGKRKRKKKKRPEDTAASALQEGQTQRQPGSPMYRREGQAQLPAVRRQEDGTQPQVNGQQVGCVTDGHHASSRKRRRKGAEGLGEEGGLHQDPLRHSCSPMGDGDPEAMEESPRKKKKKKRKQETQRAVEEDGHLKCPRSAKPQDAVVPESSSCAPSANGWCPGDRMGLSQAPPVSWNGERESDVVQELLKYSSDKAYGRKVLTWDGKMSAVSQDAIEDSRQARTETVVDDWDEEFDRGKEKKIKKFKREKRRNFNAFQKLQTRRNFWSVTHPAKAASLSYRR
Summary of the method: as §1

[3] = target: T2, USP38 (UniProt Q8NB14)
T2 sequence (whole entry): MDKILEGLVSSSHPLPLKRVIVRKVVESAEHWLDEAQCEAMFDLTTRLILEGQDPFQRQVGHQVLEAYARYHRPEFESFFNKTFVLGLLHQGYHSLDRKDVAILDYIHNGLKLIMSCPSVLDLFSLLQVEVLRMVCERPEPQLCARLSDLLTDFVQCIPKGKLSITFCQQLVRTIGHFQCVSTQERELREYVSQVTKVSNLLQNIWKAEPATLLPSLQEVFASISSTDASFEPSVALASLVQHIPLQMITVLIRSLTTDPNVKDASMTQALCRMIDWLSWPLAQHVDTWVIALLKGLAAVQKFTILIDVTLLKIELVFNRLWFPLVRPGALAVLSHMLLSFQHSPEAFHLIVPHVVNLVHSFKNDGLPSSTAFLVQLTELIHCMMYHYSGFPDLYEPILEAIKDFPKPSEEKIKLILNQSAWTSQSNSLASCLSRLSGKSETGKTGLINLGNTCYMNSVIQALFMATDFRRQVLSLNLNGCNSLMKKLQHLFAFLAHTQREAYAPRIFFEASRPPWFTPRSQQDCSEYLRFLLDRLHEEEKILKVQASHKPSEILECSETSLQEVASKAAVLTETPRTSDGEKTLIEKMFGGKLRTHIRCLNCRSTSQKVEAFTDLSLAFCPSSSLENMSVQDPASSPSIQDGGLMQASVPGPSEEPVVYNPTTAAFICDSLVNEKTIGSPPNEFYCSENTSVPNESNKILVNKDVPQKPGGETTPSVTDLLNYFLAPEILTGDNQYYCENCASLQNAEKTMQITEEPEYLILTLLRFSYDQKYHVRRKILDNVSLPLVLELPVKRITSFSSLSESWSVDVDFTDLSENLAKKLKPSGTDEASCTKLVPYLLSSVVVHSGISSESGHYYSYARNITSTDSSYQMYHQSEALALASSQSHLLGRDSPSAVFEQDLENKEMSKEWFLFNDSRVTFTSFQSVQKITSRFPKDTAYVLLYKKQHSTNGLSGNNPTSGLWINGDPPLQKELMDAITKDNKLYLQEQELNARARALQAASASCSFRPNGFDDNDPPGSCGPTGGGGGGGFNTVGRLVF
Summary of the method: as §1

[4] = target: T3, USP39 (UniProt Q53GS9)
T3 sequence (whole entry): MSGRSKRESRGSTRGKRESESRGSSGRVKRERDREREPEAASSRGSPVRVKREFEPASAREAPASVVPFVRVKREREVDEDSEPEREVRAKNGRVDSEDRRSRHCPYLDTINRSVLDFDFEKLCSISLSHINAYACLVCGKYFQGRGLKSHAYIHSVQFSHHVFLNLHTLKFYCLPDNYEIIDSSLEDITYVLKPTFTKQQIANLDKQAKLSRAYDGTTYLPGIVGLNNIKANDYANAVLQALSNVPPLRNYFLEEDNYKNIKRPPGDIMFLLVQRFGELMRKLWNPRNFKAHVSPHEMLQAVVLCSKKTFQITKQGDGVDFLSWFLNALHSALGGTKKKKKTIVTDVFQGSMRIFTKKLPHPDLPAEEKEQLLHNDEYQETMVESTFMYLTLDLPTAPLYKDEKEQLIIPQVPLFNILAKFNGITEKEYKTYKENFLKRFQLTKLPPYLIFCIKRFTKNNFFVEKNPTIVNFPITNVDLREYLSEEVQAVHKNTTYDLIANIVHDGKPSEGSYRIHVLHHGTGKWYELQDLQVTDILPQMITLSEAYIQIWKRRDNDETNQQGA
Summary of the method: as §1

[5] = target: T4, USP4 (UniProt Q13107)
T4 sequence (whole entry): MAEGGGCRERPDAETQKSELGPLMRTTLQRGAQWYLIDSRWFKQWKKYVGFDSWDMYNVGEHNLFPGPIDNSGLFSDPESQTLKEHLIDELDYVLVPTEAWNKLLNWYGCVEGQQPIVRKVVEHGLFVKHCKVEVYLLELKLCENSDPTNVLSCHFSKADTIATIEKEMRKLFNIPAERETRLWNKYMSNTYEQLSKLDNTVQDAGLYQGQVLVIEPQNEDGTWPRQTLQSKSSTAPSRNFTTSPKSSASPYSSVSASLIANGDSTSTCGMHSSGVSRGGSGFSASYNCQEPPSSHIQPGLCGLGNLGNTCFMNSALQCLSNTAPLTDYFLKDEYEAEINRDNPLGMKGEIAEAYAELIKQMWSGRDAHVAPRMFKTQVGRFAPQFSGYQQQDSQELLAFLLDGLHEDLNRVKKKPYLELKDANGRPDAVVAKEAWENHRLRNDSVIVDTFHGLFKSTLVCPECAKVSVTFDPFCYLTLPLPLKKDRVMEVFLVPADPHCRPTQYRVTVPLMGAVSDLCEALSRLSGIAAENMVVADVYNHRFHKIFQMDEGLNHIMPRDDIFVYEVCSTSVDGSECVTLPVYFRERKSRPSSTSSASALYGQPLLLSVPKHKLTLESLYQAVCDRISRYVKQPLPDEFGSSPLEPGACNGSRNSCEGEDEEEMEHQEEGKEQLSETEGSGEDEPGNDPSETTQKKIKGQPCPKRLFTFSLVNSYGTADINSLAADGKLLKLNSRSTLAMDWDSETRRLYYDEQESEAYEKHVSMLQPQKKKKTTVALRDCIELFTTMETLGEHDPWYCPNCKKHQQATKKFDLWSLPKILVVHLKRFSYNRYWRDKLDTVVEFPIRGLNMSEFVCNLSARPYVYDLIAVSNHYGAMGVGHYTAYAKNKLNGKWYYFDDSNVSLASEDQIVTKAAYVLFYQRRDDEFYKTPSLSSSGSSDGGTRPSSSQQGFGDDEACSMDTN
Summary of the method: as §1

Measured: log2 ratio of Biotin-Ahx-Ub-VS probe labelling

USP34, sequence (Q70CQ2 whole entry, the tested form may be a part): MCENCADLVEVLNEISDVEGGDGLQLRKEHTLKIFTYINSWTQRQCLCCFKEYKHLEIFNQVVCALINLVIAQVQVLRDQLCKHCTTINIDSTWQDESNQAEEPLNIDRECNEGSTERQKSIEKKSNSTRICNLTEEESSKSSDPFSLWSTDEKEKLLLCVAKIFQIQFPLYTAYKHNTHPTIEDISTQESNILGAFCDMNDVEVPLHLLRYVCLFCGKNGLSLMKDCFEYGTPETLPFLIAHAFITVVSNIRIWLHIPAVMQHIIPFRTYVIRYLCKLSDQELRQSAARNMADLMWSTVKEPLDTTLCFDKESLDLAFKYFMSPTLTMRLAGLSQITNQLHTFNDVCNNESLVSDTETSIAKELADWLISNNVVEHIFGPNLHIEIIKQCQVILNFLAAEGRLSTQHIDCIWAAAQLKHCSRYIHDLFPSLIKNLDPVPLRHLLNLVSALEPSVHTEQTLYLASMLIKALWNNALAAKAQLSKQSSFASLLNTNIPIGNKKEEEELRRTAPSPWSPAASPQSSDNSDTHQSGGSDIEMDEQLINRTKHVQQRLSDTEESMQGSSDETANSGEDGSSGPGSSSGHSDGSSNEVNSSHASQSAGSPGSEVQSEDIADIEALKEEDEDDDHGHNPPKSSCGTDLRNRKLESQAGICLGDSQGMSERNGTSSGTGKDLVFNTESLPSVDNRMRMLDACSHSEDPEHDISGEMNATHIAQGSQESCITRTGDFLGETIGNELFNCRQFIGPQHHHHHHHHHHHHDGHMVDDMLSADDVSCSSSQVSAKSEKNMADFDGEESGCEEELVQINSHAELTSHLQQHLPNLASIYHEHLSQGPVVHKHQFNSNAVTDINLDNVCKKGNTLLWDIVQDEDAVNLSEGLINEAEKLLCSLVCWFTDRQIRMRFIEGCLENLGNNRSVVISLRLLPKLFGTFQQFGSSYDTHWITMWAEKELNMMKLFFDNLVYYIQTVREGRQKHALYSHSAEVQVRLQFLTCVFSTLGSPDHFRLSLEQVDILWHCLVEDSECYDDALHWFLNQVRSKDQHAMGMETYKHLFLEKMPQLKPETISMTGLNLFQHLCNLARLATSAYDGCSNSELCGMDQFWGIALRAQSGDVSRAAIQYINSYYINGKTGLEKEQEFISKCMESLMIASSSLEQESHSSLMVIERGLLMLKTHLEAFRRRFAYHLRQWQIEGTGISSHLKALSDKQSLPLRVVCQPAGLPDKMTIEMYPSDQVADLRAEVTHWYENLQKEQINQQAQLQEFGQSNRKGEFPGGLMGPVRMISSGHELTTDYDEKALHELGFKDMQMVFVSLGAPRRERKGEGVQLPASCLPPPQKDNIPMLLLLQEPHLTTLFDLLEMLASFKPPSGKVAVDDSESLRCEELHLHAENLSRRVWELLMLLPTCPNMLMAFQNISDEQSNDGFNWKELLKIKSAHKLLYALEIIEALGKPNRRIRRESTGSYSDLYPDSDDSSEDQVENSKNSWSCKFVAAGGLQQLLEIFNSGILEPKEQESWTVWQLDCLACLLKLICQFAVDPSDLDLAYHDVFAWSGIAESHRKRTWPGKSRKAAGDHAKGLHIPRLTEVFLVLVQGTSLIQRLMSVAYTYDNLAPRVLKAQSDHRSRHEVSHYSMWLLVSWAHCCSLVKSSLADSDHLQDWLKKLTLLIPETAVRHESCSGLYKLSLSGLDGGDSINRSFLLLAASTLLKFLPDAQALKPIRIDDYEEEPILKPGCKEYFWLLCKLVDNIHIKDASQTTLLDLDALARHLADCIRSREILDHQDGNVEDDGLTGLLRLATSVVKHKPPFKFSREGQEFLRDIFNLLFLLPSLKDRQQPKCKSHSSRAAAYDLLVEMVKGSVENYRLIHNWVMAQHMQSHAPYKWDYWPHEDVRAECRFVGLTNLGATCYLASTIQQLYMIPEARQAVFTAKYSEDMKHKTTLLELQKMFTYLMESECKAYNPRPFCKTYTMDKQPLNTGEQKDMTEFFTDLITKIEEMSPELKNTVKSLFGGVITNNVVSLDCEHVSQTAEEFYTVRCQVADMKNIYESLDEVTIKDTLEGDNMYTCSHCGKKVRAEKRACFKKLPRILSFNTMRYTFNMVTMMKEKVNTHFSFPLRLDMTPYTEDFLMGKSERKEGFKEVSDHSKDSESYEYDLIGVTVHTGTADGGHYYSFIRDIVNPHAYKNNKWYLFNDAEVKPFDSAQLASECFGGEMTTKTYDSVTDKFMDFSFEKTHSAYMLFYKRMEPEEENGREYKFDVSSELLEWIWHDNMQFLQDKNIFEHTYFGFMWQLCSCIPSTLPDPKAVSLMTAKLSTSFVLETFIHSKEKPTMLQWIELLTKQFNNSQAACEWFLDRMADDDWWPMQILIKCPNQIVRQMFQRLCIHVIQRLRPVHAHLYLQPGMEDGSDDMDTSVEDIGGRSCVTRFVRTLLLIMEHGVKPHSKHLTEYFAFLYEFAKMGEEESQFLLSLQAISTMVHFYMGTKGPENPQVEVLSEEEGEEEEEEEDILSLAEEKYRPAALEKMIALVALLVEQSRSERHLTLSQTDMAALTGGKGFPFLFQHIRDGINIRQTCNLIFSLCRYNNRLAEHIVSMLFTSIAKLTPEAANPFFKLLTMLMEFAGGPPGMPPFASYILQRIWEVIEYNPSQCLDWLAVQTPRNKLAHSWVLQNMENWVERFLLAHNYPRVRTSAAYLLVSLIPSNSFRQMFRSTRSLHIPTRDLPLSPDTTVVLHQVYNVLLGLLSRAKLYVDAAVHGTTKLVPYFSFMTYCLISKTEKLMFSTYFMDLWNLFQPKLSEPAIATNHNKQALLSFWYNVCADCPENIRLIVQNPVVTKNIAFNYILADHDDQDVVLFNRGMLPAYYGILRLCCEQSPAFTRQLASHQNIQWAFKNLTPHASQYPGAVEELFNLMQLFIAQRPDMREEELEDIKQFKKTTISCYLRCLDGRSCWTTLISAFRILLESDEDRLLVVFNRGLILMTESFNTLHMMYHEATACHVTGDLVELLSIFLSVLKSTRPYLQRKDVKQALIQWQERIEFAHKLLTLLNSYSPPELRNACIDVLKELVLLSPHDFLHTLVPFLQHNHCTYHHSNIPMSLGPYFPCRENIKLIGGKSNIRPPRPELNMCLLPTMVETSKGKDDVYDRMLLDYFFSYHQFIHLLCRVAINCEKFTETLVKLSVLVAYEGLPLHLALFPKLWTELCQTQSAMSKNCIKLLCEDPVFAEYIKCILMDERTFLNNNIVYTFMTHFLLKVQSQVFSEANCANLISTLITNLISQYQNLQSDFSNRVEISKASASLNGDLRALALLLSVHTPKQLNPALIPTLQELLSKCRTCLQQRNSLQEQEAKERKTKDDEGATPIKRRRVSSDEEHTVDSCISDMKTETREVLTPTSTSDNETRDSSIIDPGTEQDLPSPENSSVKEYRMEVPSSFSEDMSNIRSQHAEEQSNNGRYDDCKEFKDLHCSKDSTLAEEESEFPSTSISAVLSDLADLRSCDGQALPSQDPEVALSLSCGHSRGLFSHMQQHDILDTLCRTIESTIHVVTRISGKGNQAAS

O=C(CCl)Nc1cccc(NC(=O)c2ccccc2)c1
inactive: [1] 0.0355 | [2] -0.11 | [3] 0.15 | [4] 0.0551 | [5] 0.199
